Compound activity as filed in PubChem BioAssay.
TRb SRC2 PPI – qHTS for Inhibitors of the Interaction of Thyroid Hormone Receptor and Steroid Receptor Coregulator 2; Thyroid hormone receptor beta (Homo sapiens), P10828; TRbeta-SRC2 peptide binding, fluorescence polarization; receptor liganded with 1 µM T3; Potency, µM (doses to about 106 µM), for inactives: at the highest dose activity change, negative = inhibition, actives largely listed as inhibitors; 0.065% of 280,000 active;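 also: plate controls were bound peptide for no effect and peptide without receptor for full effect; nearly all actives have a fitted effect of over 50% in size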
Target sequence (P10828 whole entry, looked up): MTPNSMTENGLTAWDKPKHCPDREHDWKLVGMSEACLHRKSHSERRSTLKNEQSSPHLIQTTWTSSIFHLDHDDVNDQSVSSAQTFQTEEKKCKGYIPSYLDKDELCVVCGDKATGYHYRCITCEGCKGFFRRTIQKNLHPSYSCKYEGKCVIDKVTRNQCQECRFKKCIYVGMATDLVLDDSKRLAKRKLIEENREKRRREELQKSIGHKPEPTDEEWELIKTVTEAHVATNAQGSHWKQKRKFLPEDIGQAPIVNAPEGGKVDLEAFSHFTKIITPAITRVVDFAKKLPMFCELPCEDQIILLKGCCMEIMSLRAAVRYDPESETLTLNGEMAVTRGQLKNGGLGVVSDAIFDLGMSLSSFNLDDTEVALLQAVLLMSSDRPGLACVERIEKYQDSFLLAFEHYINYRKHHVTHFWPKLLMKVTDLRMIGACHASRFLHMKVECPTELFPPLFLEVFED
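Binding of a 20-amino-acid Texas Red SRC2 peptide (20 nM) to TRb ligand-binding domain (0.6 uM) with agonist T3 at 1 uM was followed by fluorescence polarization after a 5 hr room-temperature incubation.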
RGS12 GoLoco inh – qHTS Assay for Inhibitors of RGS12 GoLoco Motif Activity (Red Fluorophore); Potency, µM (top dose mostly 61.6 µM), inactives show top-dose activity, negative = inhibition, actives largely listed as inhibitors; Gai1:RGS12 GoLoco peptide FP, rhodamine, 10 min; AID 880, 2007; 0.44% of 230,000 active; active = well fitted inhibition curve with a large enough effect, not every such curve was filed as active; inactive = no such curve, though single readings can be large or run the other way; also: % is scaled to controls: 0 for no effect and ±100 for the full control effect; nearly all actives have a fitted effect of over 30% in size
Target sequence (P63096 whole entry, looked up): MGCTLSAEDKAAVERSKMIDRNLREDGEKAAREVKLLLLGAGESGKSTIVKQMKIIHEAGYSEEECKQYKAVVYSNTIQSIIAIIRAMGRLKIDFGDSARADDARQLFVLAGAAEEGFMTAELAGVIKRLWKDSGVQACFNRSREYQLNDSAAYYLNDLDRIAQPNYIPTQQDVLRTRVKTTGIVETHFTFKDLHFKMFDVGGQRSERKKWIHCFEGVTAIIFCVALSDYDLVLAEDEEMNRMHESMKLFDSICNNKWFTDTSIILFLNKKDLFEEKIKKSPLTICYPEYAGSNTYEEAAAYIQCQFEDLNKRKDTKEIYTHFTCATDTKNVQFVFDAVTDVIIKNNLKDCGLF
TR SRC2 fluor cs – Total Fluorescence Counterscreen for Inhibitors of the Interaction of Thyroid Hormone Receptor and Steroid Receptor Coregulator 2 | TRb/SRC2 Texas Red total fluorescence interference | 0.29% of 280,000 active | Potency, µM (titrated, usually from 106 µM), for the others: at the highest dose fluorescence change, negative = quenching; active = well fitted curve in either direction with a large enough effect; inconclusive = small, poorly fitted or top-dose-only effect; also: % is scaled to controls: 0 for no effect and ±100 for the full control effect
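Flags fluorescent or light-absorbing compounds by total fluorescence, S + 2P, at 555 nm excitation and 632 nm emission. Mixture: 20 nM Texas Red SRC2 peptide, 0.6 uM human TRb LBD, 1 uM T3, 5% DMSO; compound exposure 5 h at ambient temperature.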
RECQ1 inh-1 – qHTS Assay for Inhibitors of RecQ-Like Dna Helicase 1 (RECQ1); ATP-dependent DNA helicase Q1 (Homo sapiens), P46063; RECQ1 DNA unwinding, red fluorescence kinetic read; Potency, µM (top dose mostly 57.3 µM), for the others: at the highest dose activity, negative = inhibition, usual class: inhibitors; 0.54% of 240,000 active;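 also: plate controls were vehicle for no effect and no enzyme for full effect; nearly all actives have a fitted effect of over 30% in size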
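RECQ1T1 50 nM; forked duplex (20 bp + 30-nt ss tails) 200 nM, ATP 2 mM final; pH 8.0, 2 mM MgCl2, 2.5 ug/ml poly(dI-dC); 15 min compound preincubation; discontinuous kinetic read over 2 h at RT.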
ERG Ets-DNA blk – qHTS for Small Molecule Inhibitors of the ERG Ets/DNA interaction; Transcriptional regulator ERG (Homo sapiens), P11308; fluorescence polarization, His-ERG Ets domain / labelled DNA; Potency, µM (titrated, usually from 76.9 µM), inactives show at the highest dose FP activity, negative = inhibition, hits mostly inhibitors; 0.028% of 370,000 active; AID 624246, 2012; active = well fitted inhibition curve with a large enough effect in the polarisation, with a control signal flat; inconclusive = small, poorly fitted or top-dose-only effect, or effect the other way, or a change in a side signal; inactive = no such curve, though single readings can be large or run the other way; the % refers to the polarisation;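 also: polarization taken with two DNA probes labelled with fluorescein and Texas red; % of control where 0% means no effect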
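His-tagged ERG Ets domain (1 uM in the protein solution; 300mM KCl, 50mM Tris-HCl, 1mM EDTA, 1mM DTT, pH 7.5) received compound, then a probe mix of 5 nM fluorescein-DNA and 100nM Texas-615-DNA. Fluorescence polarization was read for both dyes.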
BLM inh-1 – qHTS Assay for Inhibitors of Bloom's syndrome helicase (BLM); 0.2% of 350,000 active; recombinant BLM DNA unwinding, fluorescence dequenching; RecQ-like DNA helicase BLM (Homo sapiens), P54132; Potency, µM (doses to about 56.1 µM), for the others: at the top dose activity change, negative = inhibition, hits mostly inhibitors;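 also: plate controls were vehicle for no effect and no enzyme for full effect; nearly all actives have a fitted effect of over 35% in size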
BLM inh-2 – qHTS Confirmation Assay for Inhibitors of Bloom's syndrome helicase (BLM); BLM DNA unwinding, fluorescence quenching, biochemical; 40% of 220 active; Potency, µM, for inactives: max response, negative = inhibition, actives largely listed as inhibitors; shares compounds with BLM inh-1;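 also: strand separation dequenches TAMRA so unwinding raises red fluorescence; series mostly up to about 69 µM; % is scaled to controls: 0 for no effect and ±100 for the full control effect; nearly all actives have a fitted effect of over 45% in size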
RECQ1 conf – Confirmation qHTS Assay for Inhibitors of RecQ-Like Dna Helicase 1 (RECQ1); shares compounds with RECQ1 inh-1; RECQ1 helicase DNA unwinding, fluorescence; Potency, µM (titrated, usually from 229 µM), for the others: top-dose activity change, negative = inhibition, hits mostly inhibitors; 28% of 610 active; AID 2708, 2010; also: % is scaled to controls: 0 for no effect and ±100 for the full control effect; nearly all actives have a fitted effect of over 45% in size
RECQ1 ADP FP – Counterscreen for RECQ1 Inhibitors: ADP Fluorescence Polarization Displacement Assay | Potency, µM (series often up to 228 µM), for inactives: at the top dose activity change, negative = inhibition, actives largely listed as inhibitors | shares compounds with RECQ1 inh-1 | 27% of 530 active | ADP fluorescence polarization displacement counterscreen; also: % is scaled to controls: 0 for no effect and ±100 for the full control effect; nearly all actives have a fitted effect of over 45% in size
RECQ1 inh-2 – Confirmation qHTS Assay for Inhibitors of RecQ-Like Dna Helicase 1 (RECQ1) - Round 2 Cherry Picks; Potency, µM (series often up to 119 µM), for the others: at the top dose activity, negative = inhibition, actives largely listed as inhibitors; recombinant RECQ1 DNA unwinding, red fluorescence; 15% of 1,100 active; AID 504841, 2011; shares compounds with RECQ1 inh-1; also: % is scaled to controls: 0 for no effect and ±100 for the full control effect; nearly all actives have a fitted effect of over 50% in size
The depositor's hits bear a star; [ ] = dose if it differs, or a comment. In the library only some 0.71% were active in any assay of this set; here they are far more common. Unless noted, calls follow the shape of the dose curve; as a rule, active = well fitted curve in the direction sought with a large enough effect; inconclusive = small, poorly fitted or top-dose-only effect, or another doubt; inactive = no such curve, though single readings can be large; an effect the other way counts as inactive or inconclusive. Potency is read from the fitted curve at half-maximal effect.

What do the screens show for `Cc1cnc(CNc2nc(-c3ccc(N(C)C)cc3)nc3ccccc23)cn1`?
TRb SRC2 PPI: 6%; RGS12 GoLoco inh: -10%; TR SRC2 fluor cs: -2%; RECQ1 inh-1: inconclusive; BLM inh-1: 28µM*; BLM inh-2: 20µM*; RECQ1 inh-2: inconclusive

What do the screens show for `COc1ccc(-c2noc(CCC(=O)Nc3cccnc3)n2)cc1OC`?
TRb SRC2 PPI: -7%; RGS12 GoLoco inh: 16%; TR SRC2 fluor cs: -1%; RECQ1 inh-1: 4%; ERG Ets-DNA blk: -7%; BLM inh-1: 3%

What do the screens show for `CC1(C)C(=O)NC2=C1C(=O)C(=O)c1ccccc12`?
TRb SRC2 PPI: inconclusive; RGS12 GoLoco inh: -13%; TR SRC2 fluor cs: -27%; RECQ1 inh-1: 8.9µM*; BLM inh-1: 2.5µM*; BLM inh-2: 5.1µM*; RECQ1 conf: 0.5µM*; RECQ1 ADP FP: 8.9µM*

How did Oc1ccc(Nc2nc(NCC3CCCO3)c3ccccc3n2)cc1 (configuration not stated) do in these assays?
TRb SRC2 PPI: 1%; RGS12 GoLoco inh: -9%; TR SRC2 fluor cs: -4%; RECQ1 inh-1: 14µM*; ERG Ets-DNA blk: 0%; BLM inh-1: 16µM*; BLM inh-2: 14µM*; RECQ1 conf: 25µM*; RECQ1 ADP FP: inconclusive; RECQ1 inh-2: 40µM*

Results for CC(C)=C1C(=O)NN(c2ccc(C)c(Cl)c2)C1=O ?
TRb SRC2 PPI: 0%; RGS12 GoLoco inh: -3%; TR SRC2 fluor cs: -9%; RECQ1 inh-1: inconclusive; BLM inh-1: -5%; RECQ1 inh-2: -3%

Results for O=C1Nc2ccccc2SC(c2ccccc2)C1O (configuration not stated) ?
TRb SRC2 PPI: -4%; RGS12 GoLoco inh: 40%; TR SRC2 fluor cs: inconclusive; RECQ1 inh-1: 32µM*; ERG Ets-DNA blk: 5%; BLM inh-1: -8%; RECQ1 inh-2: inconclusive

How did CCC1=C[C@@H]2CN(C1)Cc1c([nH]c3ccccc13)[C@@](C(=O)OC)(c1cc3c(cc1OC)N(C)[C@@H]1[C@@](O)(C(=O)OC)[C@H](OC(C)=O)[C@]4(CC)C=CCN5CC[C@]31[C@@H]54)C2 do in these assays?
BLM inh-1: -5%

Results for COc1ccc2nc(-c3ccco3)c(-c3ccco3)nc2c1 ?
TRb SRC2 PPI: 3%; RGS12 GoLoco inh: 10%; TR SRC2 fluor cs: inconclusive; RECQ1 inh-1: inconclusive; BLM inh-1: 13µM*; RECQ1 inh-2: 2%

Results for O=C(N/N=C/c1ccc(F)cc1)c1cc(-c2ccco2)nc2ccccc12 ?
TRb SRC2 PPI: 3%; RGS12 GoLoco inh: 9%; TR SRC2 fluor cs: 32µM*[quencher]; RECQ1 inh-1: 10µM*; ERG Ets-DNA blk: -5%; BLM inh-1: 8.9µM*; BLM inh-2: 18µM*; RECQ1 conf: 40µM*; RECQ1 ADP FP: inconclusive

How did O=c1[nH]c2cc3c(cc2cc1CN(Cc1cccs1)Cc1nnnn1Cc1ccco1)OCCO3 do in these assays?
TRb SRC2 PPI: 1%; RGS12 GoLoco inh: 13%; TR SRC2 fluor cs: -15%; RECQ1 inh-1: inconclusive; ERG Ets-DNA blk: 23%; BLM inh-1: -24%; RECQ1 inh-2: -13%

Results for COc1ccc(NS(=O)(=O)c2ccc(O)c(NC(=O)c3ccc(S(=O)(=O)N4CCCC4)cc3)c2)cc1 ?
TRb SRC2 PPI: 5%; RGS12 GoLoco inh: 4%; TR SRC2 fluor cs: -4%; RECQ1 inh-1: 5%; ERG Ets-DNA blk: -18%; BLM inh-1: -6%; RECQ1 conf: 8%; RECQ1 ADP FP: 5%

How did O=C(CSc1nc2scc(-c3ccco3)c2c(=O)n1-c1ccccc1)NCC1CCCO1 (configuration not stated) do in these assays?
TRb SRC2 PPI: 5%; RGS12 GoLoco inh: 15%; TR SRC2 fluor cs: -3%; RECQ1 inh-1: inconclusive; ERG Ets-DNA blk: -3%; BLM inh-1: 14µM*; BLM inh-2: inconclusive; RECQ1 inh-2: inconclusive

Results for CCOc1ccc(N2C(=O)CC(Sc3ccccc3C(=O)O)C2=O)c([N+](=O)[O-])c1 (configuration not stated) ?
TRb SRC2 PPI: -2%; RGS12 GoLoco inh: -26%; TR SRC2 fluor cs: -1%; RECQ1 inh-1: inactive; ERG Ets-DNA blk: -11%; BLM inh-1: -2%; RECQ1 conf: 11%; RECQ1 ADP FP: 2%

Results for O=C1c2ccccc2C(=O)c2c(NCCCN(CCO)CCO)cccc21 ?
TRb SRC2 PPI: 3%; RGS12 GoLoco inh: 111%; TR SRC2 fluor cs: 20%; RECQ1 inh-1: 20µM*; ERG Ets-DNA blk: 27%; BLM inh-1: 16µM*; RECQ1 inh-2: 18µM*

What do the screens show for `CC(C)Oc1ccc(CNC(=O)c2ccc(CS(=O)c3cccc(Cl)c3)o2)cc1` (configuration not stated)?
TRb SRC2 PPI: 1%; TR SRC2 fluor cs: -2%; ERG Ets-DNA blk: -1%; BLM inh-1: 2%

How did Cc1nc2c(ccc3nc(NC(=O)c4ccc5c(c4)OCCO5)sc32)s1 do in these assays?
TRb SRC2 PPI: 1%; RGS12 GoLoco inh: 13%; TR SRC2 fluor cs: -4%; RECQ1 inh-1: 20µM*; BLM inh-1: -24%; BLM inh-2: 30µM*; RECQ1 ADP FP: 44%[91.9 µM]; RECQ1 inh-2: 45µM*

What do the screens show for `Cc1ccc(-n2nnnc2CNC(=O)c2ccccc2F)cc1C`?
TRb SRC2 PPI: 4%; TR SRC2 fluor cs: -2%; ERG Ets-DNA blk: -9%; BLM inh-1: -3%

Results for CN1CCN(c2ccc(Nc3c4ccccc4nc4ccccc34)cc2)CC1 ?
TRb SRC2 PPI: 5%; TR SRC2 fluor cs: -4%; RECQ1 inh-1: 13µM*; BLM inh-1: 20µM*; BLM inh-2: 32µM*; RECQ1 conf: 11µM*; RECQ1 ADP FP: 35µM*
